# Assay results as given in PubChem BioAssay (Tox21).
# Records with an inconclusive call do not appear. Unmarked numbers belong to inactive results. The source made the active and inactive calls. Calls follow the shape of the dose curve; as a rule, active = well fitted cell-killing curve with a large enough effect in the repeat runs; inconclusive = weak or mixed curves; inactive = no such curve, though single readings can be large or run the other way.
# Test: qHTS assay to identify small molecule antagonists of the peroxisome proliferator-activated receptor delta (PPARd) signaling pathway - cell viability counter screen (AID 743213); also: nearly all actives have a fitted effect of over 50% in size
# Conditions: PPARd-bla HEK293H viability, CellTiter-Glo luminescence, 17 h; series mostly up to 62 µM
# Description: U.S. Tox21 Program National Center for Advancing Translational Sciences [NCATS] NIH Chemical Genomics Center [NCGC] U.S. Environmental Protection Agency [EPA] National Institutes of Environmental Health Sciences [NIEHS] National Toxicology Program [NTP] U.S. Food and Drug Administration [FDA] Tox21 Assay Overview: The peroxisome proliferator-activated receptors (PPARs) are lipid-activated transcription factors of the nuclear receptor superfamily with three distinct subtypes namely PPAR alpha, PPAR delta (PPARd) and PPAR gamma. All these subtypes heterodimerizes with Retinoid X receptor (RXR) and have different physiological functions. […] To identify the compounds that inhibit PPAR-delta signaling, GeneBLAzer PPAR delta UAS-bla HEK293H cell line (Invitrogen, Carlsbad, CA, USA) containing a beta-lactamase reporter gene under the control of an Upstream Activator Sequence (UAS) was used to screen the Tox21 compound library. The cytotoxicity of the Tox21 compound library against the PPARd-bla cell line was tested in parallel by measuring the cell viability using CellTiter-Glo assay (Promega, Madison, WI) in the same wells.
# Tox21 Assay Protocol Summary: PPARd-bla cells were dispensed at 3000 cells/5uL/well in 1536-well black wall/clear bottom plates using a Multidrop Combi (Thermo Fisher Scientific, Waltham, MA) dispenser. After the assay plates were incubated at 37 C and 5% CO2 for 5 h, 23 nL of compounds dissolved in DMSO, positive controls or DMSO only was transferred to the assay plate by a Pintool station (Kalypsys, San Diego, CA), followed by addition of 1ul L165041 (300 nM, final concentration in the wells). The assay plates were incubated at 37 C for 17 h, and then 1 uL of LiveBLAzerTM B/G FRET substrate was added using a Bioraptr Flying Reagent Dispenser (FRD) workstation (Beckman Coulter, Indianapolis, IN, USA). The assay plates were incubated at room temperature for 2 h and fluorescence intensity was measured by an Envision plate reader (PerkinElmer, Shelton, CT). For cell viability readout that measures cytotoxicity, 3 ul/well of CellTiter-Glo reagent was added into the assay plates using a Bioraptr FRD. After 30 min incubation at room temperature, the luminescence intensity in the plates was measured using a ViewLux plate reader (PerkinElmer).
# % is scaled to controls: 0 for no effect and ±100 for the full control effect.
Structure (SMILES),outcome,"viability change, negative = cytotoxic"
Nc1ccccc1[N+](=O)[O-],inactive,–
CCN(CC)CCCC(C)Nc1ccnc2cc(Cl)ccc12 (stereo not given),–,-17.6% [at 6.26 µM]
CCCCC(CC)COC(=O)CCCCC(=O)OCC(CC)CCCC (stereo not given),inactive,–
CC(=O)c1ccccc1,inactive,–
Cc1occc(=O)c1O,inactive,–
NNc1nncc2ccccc12,inactive,–
OCc1cccnc1,inactive,–
O=c1[nH]nnc2ccccc12,inactive,–
O=C(O)c1cc(=O)c2c(OCC(O)COc3cccc4oc(C(=O)O)cc(=O)c34)cccc2o1,inactive,–
Nc1cc([N+](=O)[O-])ccc1O,inactive,–
N[C@@H](Cc1cc(I)c(Oc2cc(I)c(O)c(I)c2)c(I)c1)C(=O)O,inactive,–
O=C(CC(C(=O)OC1CCCCC1)S(=O)(=O)O)OC1CCCCC1 (stereo not given),inactive,–
O=[N+]([O-])c1ccc(/C=C/c2ccc([N+](=O)[O-])cc2S(=O)(=O)O)c(S(=O)(=O)O)c1,inactive,–
O=C=NCCCCCCN=C=O,inactive,–
C[Si](O[Si](C)(C)C)O[Si](C)(C)C,inactive,–
CCN(CC)c1ccc(C(=O)c2ccccc2C(=O)O)c(O)c1,inactive,–
CCCCCCCCCC,inactive,–
CCCCOC(=O)COc1ccc(Cl)cc1Cl,inactive,–
CCCCCCCCCCCCCCCO,inactive,–
O=C(Oc1ccccc1)c1ccccc1,inactive,–

Structure (SMILES),outcome,"viability change, negative = cytotoxic"
C=C(C)C(=O)OCCOCCOCCOC(=O)C(=C)C,inactive,–
O=C1CCC(N2C(=O)c3ccccc3C2=O)C(=O)N1 (stereo not given),inactive,–
OC[C@H]1O[C@@](CO)(O[C@H]2O[C@H](CO)[C@@H](O)[C@H](O)[C@H]2O)[C@@H](O)[C@@H]1O,inactive,–
CCCCCC1=CCCC1=O,inactive,–
CC(=O)Nc1ccccc1,inactive,–
CC(=O)CC(=O)Nc1ccccc1,inactive,–
CCC(O)OCCCOC (stereo not given),inactive,–
CC(=O)Nc1cccc(O)c1,inactive,–
CC(O)COCC(C)O (stereo not given),inactive,–
CCCCC(CC)COC(=O)C(C#N)=C(c1ccccc1)c1ccccc1 (stereo not given),inactive,–
c1c[nH]cn1,inactive,–
c1ccc2c(c1)ccc1ccccc12,inactive,–
O=S1(=O)CC=CC1,inactive,–
C=C(C)C(=O)O[C@H]1C[C@@H]2CC[C@@]1(C)C2(C)C,inactive,–
Cc1ccc(N(C)C)cc1,inactive,–
COc1ccc(Cl)cc1C(=O)NCCc1ccc(S(=O)(=O)NC(=O)NC2CCCCC2)cc1,inactive,–
CC(C)CC(=O)CC(C)C,inactive,–
O=C(O)CC(C(=O)O)C(CC(=O)O)C(=O)O (stereo not given),inactive,–
Oc1cccc2ccccc12,inactive,–
CC(=O)CC(=O)Nc1ccccc1C,inactive,–
